# Experimental data as given in PubChem BioAssay.
# The source made the active and inactive calls. Unless noted, the rule behind the calls is not given here.
# Assays:
# [1] = compounds binding Alexa647 anti-His antibody – biochemical, small-molecule microarray, 635 nm fluorescence, artefact control for SMM control protein annotation, primary screen (AID 1128); settings: higher = more signal;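 note: score merges feature fluorescence with signal-to-noise for each printed compound spot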
# [2] = system: Human papillomavirus type 1a E7 protein (residues 1-88); test: HPV1a E7 small-molecule binders, primary screen, biochemical, small-molecule microarray, residues 1-88, 635 nm (AID 1129); settings: small-molecule microarray binding, fluorescence 635 nm; higher = more signal
# [3] = molecular target: Focal adhesion kinase 1 (Homo sapiens) (UniProt Q05397); test: PTK2 protein binding on printed compound slides – biochemical, small-molecule microarray, 635/667 nm fluorescence, BSA, DTT, primary screen (AID 1130); settings: 635 nm fluorescence, higher = more signal;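 note: composite of spot emission at 667 nm and signal to noise over triplicate slides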
# [4] = system: Fibrinogen (Alexa647-labelled); test: Alexa647-fibrinogen binding to printed small molecules – biochemical, small-molecule microarray, 635/667 nm fluorescence, artefact control for SMM control-protein annotation, profiling panel (AID 1131); settings: fibrinogen-A647 binding fluorescence, higher = more signal;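 note: z-score merges 667 nm fluorescence with per-spot signal-to-noise over triplicate slides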
# [5] = molecular target: Follistatin (Homo sapiens) (UniProt P19883); test: FST protein binding to printed compounds – biochemical, small-molecule microarray, 635/667 nm fluorescence, primary screen (AID 1132); settings: 635 nm fluorescence, higher = more signal
# [6] = molecular target: Fibroblast growth factor 2 (Homo sapiens) (UniProt P09038); test: basic fibroblast growth factor binding to printed compounds – biochemical, small-molecule microarray, 635/667 nm fluorescence, primary screen (AID 1133); settings: FGF2, fluorescence 635/667, higher = more signal
# [7] = JC-1 mitochondrial potential readout, lung cancer cells – cell-based, A549, JC-1 fluorescence, basal, 24 h, 100 nL, profiling panel (AID 1138); settings: higher = more signal;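 note: A549 lung adenocarcinoma cells under basal conditions with no added stimulus; test concentration not given here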
# [8] = system: Lefty1; test: Lefty1 protein binding to printed compounds – biochemical, small-molecule microarray, 635/667 nm fluorescence, primary screen (AID 1139); settings: fluorescence 635/667, higher = more signal
# [9] = system: wheat germ agglutinin (Triticum aestivum), Alexa647-labelled; test: Alexa647-WGA lectin binding to printed small molecules – biochemical, small-molecule microarray, 635/667 nm fluorescence, artefact control for SMM control-protein annotation, profiling panel (AID 1140); settings: WGA-A647 binding, 635 nm fluorescence, higher = more signal;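 note: score merges 667 nm feature emission with signal to noise over triplicate slides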
# [10] = molecular target: Luciferin 4-monooxygenase (Photinus pyralis) (UniProt P08659); test: inhibition of purified Photinus pyralis luciferase – biochemical, luminescence, purified enzyme, 2006 set, primary screen (AID 1141); settings: purified firefly luciferase, SteadyGlo luminescence, 30 min; higher = more signal, called active from +8 up or from −8 down;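 note: cell-free assay with purified firefly luciferase at 100 ng per well in PBS; test concentration not given here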
# [11] = system: Wnt5a (protein binding on small-molecule microarray); test: small molecules binding Wnt5a protein – biophysical, small-molecule microarray, 635/667 nm fluorescence, primary screen (AID 1142); settings: 635 nm fluorescence, higher = more signal;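 note: fluorescence read at 667 nm with signal to noise per printed feature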
# [12] = ATP-based viability of Huh7 replicon cells – cell-based, CellTiter-Glo luminescence, basal, 48 h, cytotoxicity control for HCV replication inhibitor project, primary screen (AID 1143); settings: higher = more signal, called active from +8 up or from −8 down;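 note: Huh7 hepatoma cells carrying a hepatitis C replication reporter with no stimulus; test concentration not given here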
# [13] = Pseudomonas biofilm growth suppression – PAO1 strain, BacTiter-Glo luminescence, LB-PBS, primary screen (AID 1144); settings: P. aeruginosa PAO1 biofilm, 12 h, higher = more signal
# [14] = basal CRE-LacZ reporter activity in PC12 – cell-based, unstimulated, primary screen (AID 1145); settings: no forskolin, luminescence, 4.5 h, higher = more signal, called active from +8 up or from −8 down
# [15] = forskolin-driven CRE-LacZ activity in PC12 – cell-based, CRE-LacZ reporter, forskolin-stimulated, primary screen (AID 1146); settings: luminescence, 4.5 h, higher = more signal, called active from +8 up or from −8 down;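 note: PC12 cells with 6xCRE LacZ reporter stimulated by forskolin 10 µM; beta-galactosidase reporter signal reflecting CREB driven transcription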
# [16] = molecular target: Streptavidin (Streptomyces avidinii) (UniProt P22629); test: compounds binding control protein streptavidin – biophysical, small-molecule microarray, 635/667 nm fluorescence, artefact control for SMM compound annotation, primary screen (AID 1147); settings: higher = more signal;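 note: signal reflects streptavidin binding to arrayed compounds as a control protein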
# [17] = probe aInhba binding on compound microarray – biochemical, small-molecule microarray, 635/667 nm fluorescence, primary screen (AID 1148); settings: higher = more signal;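 note: score merges 667nm spot fluorescence with signal-to-noise for antibody binding to printed compounds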
# [18] = molecular target: Torsin-1A (Homo sapiens) (UniProt O14656); test: TOR1A wild-type binding on microarray – cell lysate, small-molecule microarray, lysate, 635/667 nm, primary screen (AID 1149); settings: COS7 hTOR1A-WT lysate, 635 nm fluorescence, higher = more signal
# [19] = molecular target: Torsin-1A (Homo sapiens) (UniProt O14656); test: torsin A mutant lysate binding on microarrays – cell lysate, small-molecule microarray, COS7 lysate, 635/667 nm fluorescence, primary screen (AID 1150); settings: COS7 hTOR1A mutant lysate, 635 nm fluorescence, higher = more signal;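 note: score pools 667 nm emission and signal to noise measuring lysate protein binding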
# [20] = system: Sonic hedgehog protein (Shh); test: Sonic hedgehog microarray binding compounds – biochemical, small-molecule microarray, 635/667 nm fluorescence, primary screen (AID 1151); settings: 635 nm fluorescence, higher = more signal;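 note: Shh protein binding to compounds spotted on small-molecule microarray slides; score combines spot fluorescence intensity with signal-to-noise across triplicate slides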
# Chain of Luciferin 4-monooxygenase (Photinus pyralis) (P08659 whole entry, looked up): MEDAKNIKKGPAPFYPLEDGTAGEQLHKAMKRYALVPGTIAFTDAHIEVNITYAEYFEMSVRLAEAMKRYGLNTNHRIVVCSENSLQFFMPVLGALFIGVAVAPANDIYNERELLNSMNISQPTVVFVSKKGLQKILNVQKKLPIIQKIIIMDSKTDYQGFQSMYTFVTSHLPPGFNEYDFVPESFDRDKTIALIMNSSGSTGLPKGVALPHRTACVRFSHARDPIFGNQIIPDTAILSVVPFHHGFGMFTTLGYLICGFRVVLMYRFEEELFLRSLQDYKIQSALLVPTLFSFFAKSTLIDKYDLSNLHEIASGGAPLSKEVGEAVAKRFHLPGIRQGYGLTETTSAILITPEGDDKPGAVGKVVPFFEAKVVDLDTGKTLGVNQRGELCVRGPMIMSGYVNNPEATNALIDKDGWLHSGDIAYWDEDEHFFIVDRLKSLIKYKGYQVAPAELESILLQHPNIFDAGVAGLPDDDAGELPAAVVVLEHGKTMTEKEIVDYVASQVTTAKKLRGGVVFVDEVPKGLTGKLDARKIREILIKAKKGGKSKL
# Chain of Follistatin (Homo sapiens) (P19883 whole entry, looked up): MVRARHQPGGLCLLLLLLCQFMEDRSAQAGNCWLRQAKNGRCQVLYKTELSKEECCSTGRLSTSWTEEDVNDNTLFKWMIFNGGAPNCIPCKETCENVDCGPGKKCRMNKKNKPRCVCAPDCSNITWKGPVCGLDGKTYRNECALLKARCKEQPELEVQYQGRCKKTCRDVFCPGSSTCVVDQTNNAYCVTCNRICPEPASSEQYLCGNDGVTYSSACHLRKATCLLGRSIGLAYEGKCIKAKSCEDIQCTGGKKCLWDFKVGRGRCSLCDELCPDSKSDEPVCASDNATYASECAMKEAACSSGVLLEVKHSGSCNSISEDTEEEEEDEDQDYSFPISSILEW
# Chain of Streptavidin (Streptomyces avidinii) (P22629 whole entry, looked up): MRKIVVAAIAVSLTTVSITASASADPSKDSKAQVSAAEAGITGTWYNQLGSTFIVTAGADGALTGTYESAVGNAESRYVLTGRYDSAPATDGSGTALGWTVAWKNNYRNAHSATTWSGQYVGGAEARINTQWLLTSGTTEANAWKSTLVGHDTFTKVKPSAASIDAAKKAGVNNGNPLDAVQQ
# Chain of Torsin-1A (Homo sapiens) (O14656 whole entry, looked up): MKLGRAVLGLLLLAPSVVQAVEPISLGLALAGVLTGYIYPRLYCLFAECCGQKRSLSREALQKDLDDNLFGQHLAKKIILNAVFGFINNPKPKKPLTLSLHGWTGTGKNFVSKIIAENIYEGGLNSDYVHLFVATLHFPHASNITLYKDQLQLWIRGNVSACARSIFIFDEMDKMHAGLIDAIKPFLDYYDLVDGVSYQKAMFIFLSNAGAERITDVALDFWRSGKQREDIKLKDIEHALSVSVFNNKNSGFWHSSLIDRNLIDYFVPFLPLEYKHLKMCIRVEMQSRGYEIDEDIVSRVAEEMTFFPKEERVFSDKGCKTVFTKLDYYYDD
# Chain of Fibroblast growth factor 2 (Homo sapiens) (P09038 whole entry, looked up): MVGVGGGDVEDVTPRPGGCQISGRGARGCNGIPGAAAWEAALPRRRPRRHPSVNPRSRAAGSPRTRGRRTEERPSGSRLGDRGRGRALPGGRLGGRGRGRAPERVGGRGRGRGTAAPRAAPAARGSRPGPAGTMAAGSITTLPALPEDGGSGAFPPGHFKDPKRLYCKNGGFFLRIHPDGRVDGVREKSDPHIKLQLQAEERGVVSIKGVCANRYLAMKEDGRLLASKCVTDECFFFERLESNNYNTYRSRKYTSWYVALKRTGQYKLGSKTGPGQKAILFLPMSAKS
# Chain of Focal adhesion kinase 1 (Homo sapiens) (Q05397 whole entry, looked up): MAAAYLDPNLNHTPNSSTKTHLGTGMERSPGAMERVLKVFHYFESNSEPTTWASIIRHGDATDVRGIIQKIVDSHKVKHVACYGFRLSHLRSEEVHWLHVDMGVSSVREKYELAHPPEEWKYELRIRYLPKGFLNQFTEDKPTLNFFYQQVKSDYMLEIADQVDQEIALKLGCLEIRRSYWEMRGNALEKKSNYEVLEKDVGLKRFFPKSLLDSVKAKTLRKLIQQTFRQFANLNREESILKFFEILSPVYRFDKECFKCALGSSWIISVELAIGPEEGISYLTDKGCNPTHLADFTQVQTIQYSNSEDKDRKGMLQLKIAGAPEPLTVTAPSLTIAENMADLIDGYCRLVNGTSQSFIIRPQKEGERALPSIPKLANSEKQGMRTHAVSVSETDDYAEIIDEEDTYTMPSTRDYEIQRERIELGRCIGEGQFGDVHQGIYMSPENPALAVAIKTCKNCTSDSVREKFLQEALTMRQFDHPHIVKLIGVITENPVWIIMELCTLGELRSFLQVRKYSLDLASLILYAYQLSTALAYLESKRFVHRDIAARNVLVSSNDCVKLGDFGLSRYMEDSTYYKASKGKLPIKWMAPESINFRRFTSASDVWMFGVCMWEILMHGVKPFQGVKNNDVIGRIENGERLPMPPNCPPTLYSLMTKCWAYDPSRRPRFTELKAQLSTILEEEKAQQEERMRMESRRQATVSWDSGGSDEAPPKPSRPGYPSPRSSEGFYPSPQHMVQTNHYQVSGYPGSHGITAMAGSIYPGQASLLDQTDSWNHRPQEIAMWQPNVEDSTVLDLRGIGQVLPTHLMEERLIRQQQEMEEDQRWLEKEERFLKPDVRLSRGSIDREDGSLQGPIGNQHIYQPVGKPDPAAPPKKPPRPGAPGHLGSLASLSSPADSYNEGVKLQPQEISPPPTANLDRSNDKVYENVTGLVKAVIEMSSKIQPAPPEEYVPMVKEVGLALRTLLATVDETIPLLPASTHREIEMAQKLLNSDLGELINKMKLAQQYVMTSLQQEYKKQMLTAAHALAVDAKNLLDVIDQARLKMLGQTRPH
Structure (SMILES),composite z-score [1],composite z-score [2],composite z-score [3],composite z-score [4],composite z-score [5],composite z-score [6],z-score [7],composite z-score [8],composite z-score [9],z-score [10],composite z-score [11],z-score [12],z-score [13],z-score [14],z-score [15],composite z-score [16],composite z-score [17],composite z-score [18],composite z-score [19],composite z-score [20]
O=C1OCCC/C=C\[C@H]2OC34C=CCN(Cc5ccccc5)C(=O)[C@H]3N(CCCO)C(=O)[C@@H]4C12 (stereo not given in full),-0.14,-0.496,-0.66,-1.64,-1.29,-1.08,1.26,-1.28,-0.443,-1.26 (inactive),-0.597,-0.639 (inactive),2.87 (inactive),0.593 (inactive),-0.59 (inactive),-1.1,-0.176,-1.14,-2.13,-0.85
C=CCOC(=O)[C@H]1[C@@H]2C(=O)O[C@@H](c3ccccc3)[C@@H](c3ccccc3)N2[C@@H](c2ccc(OCCOC(=O)[C@@H]3C[C@@H]4C(=O)N[C@@H](CC(C)C)C(=O)N4[C@@H]3c3ccc(O)cc3)cc2)[C@]12C(=O)Nc1ccccc12,2.05,1.21,0.289,0.78,1.39,1.83,-1.56,1.54,0.232,-0.0838 (inactive),0.384,-1.37 (inactive),-1.04 (inactive),-0.541 (inactive),0.0707 (inactive),0.359,0.0442,0.941,0.95,2.08
COC(=O)[C@H](Cc1ccccc1)N1CC2=C[C@@H](C3CC3)n3c(=O)n(C)c(=O)n3[C@H]2[C@@H]1[C@@H](O)Cc1ccccc1,0.0823,0.881,0.148,0.588,0.898,0.212,1.58,0.972,0.0263,-0.126 (inactive),0.0601,-1.18 (inactive),0.39 (inactive),2.03 (inactive),-0.269 (inactive),0.462,-0.0589,0.413,-0.0857,1.4
CCOC(=O)C[C@H]1[C@H](OC(=O)c2ccc(C(=O)c3ccccc3)cc2)[C@@H](NC(=O)c2ccc3ccccc3n2)c2cc(OCCCO)ccc2N1C(=O)c1ccccc1,-0.0053,0.924,0.0305,0.807,0.559,0.674,0.332,1.63,0.761,0.393 (inactive),0.369,-0.0142 (inactive),0.0839 (inactive),0.498 (inactive),0.0154 (inactive),0.616,0.0561,0.484,0.605,1.2
C=CCOC(=O)[C@@H]1[C@H]2C(=O)O[C@H](c3ccccc3)[C@H](c3ccccc3)N2[C@H](c2ccc(OCCOC(=O)[C@H]3C[C@H]4C(=O)N5CCC[C@H]5C(=O)N4[C@H]3c3ccc(O)cc3)cc2)[C@@]12C(=O)Nc1ccc(I)cc12,2.01,1.19,0.453,0.409,1.39,1.58,-1.6,1.42,0.497,-0.376 (inactive),0.259,-2.3 (inactive),-0.212 (inactive),0.277 (inactive),-0.466 (inactive),-0.033,-0.0775,0.919,0.98,2.15
COCCOC(=O)N1C(=O)[C@@]2(c3cc(C#CCC(C(=O)OC)C(=O)OC)ccc31)[C@H](C(=O)Nc1nc3ccccc3s1)[C@H]1C(=O)O[C@H](c3ccccc3)[C@H](c3ccccc3)N1[C@@H]2c1ccccc1OCCO,1.41,1.22,0.714,0.965,0.602,0.579,-2.07,0.275,1.2,-1.56 (inactive),0.346,-3.81 (inactive),-1.12 (inactive),-0.141 (inactive),0.401 (inactive),0.487,0.0711,0.776,0.456,1.13
C=CCNC(=O)[C@H]1[C@@H]2C(=O)O[C@@H](c3ccccc3)[C@@H](c3ccccc3)N2[C@@H](c2ccccc2OCCO)[C@]12C(=O)Nc1ccc(C#CCC(C(=O)OC)C(=O)OC)cc12,1.46,1.26,0.412,0.931,1.35,1.27,0.627,1.25,1.28,0.62 (inactive),0.761,-3.8 (inactive),0.608 (inactive),-0.0784 (inactive),0.876 (inactive),0.999,0.277,0.954,1.06,1.84
CO[C@H]1O[C@H](CO)[C@@H](OC(=O)Nc2ccc(Oc3ccccc3)cc2)[C@H](OC(=O)Nc2ccc3c(c2)OCO3)[C@H]1OC(=O)Nc1ccc2c(c1)OCO2,1.83,1.2,1.29,0.933,1.34,0.957,-0.249,1.05,1.18,-6.84 (inactive),0.636,-1.48 (inactive),-0.822 (inactive),1.09 (inactive),-0.922 (inactive),0.412,0.443,0.387,0.661,1.41
O=C1C2C=CC(C(O)c3cc(C(F)(F)F)cc(C(F)(F)F)c3)N(n3cnnc3)C2C(=O)N1Cc1ccccc1 (stereo not given),0.955,-0.269,-0.176,0.889,-0.192,-0.794,-1.57,-0.264,1.05,1.46 (inactive),-0.484,-1.34 (inactive),-1.12 (inactive),0.089 (inactive),0.753 (inactive),0.0422,-0.0719,-0.808,-0.0144,-0.755
